According to the supplement of paper PMC10681739:

Target: T1, ETS1 (UniProt P14921)
T1 sequence: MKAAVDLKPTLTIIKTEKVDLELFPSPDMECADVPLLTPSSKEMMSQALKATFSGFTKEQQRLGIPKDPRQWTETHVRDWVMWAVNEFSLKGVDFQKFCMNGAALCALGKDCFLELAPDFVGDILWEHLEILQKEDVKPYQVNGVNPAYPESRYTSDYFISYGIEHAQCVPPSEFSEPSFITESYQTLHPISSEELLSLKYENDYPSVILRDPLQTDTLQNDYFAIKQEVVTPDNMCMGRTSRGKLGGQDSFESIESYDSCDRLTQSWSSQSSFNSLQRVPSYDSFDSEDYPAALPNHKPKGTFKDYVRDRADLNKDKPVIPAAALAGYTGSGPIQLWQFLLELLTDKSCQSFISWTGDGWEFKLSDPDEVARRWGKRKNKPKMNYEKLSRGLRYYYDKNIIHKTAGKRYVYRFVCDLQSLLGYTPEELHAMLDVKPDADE
Assay: TF binding intensity (PBM fluorescence), negative control probe (arbitrary fluorescence units); higher = stronger binding
Description: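 gcPBM negative-control 36-bp genomic probes lacking TF binding sites. Each was incubated with recombinant human ETS1 or RUNX1 alone and detected by antibody fluorescence. Values are medians over replicate spots (4 spots for the ETS1-RUNX1 arrays, 3 for the ETS1-ETS1 array). The probes sit in constant array flanks that are not printed.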

**Q.** For “AATGAATCTGCATGAATAAAAGGGTCAACACAGCAG (protein concentration 10 nM)”, which TF binding intensity is on record?
**A.** 147

**Q.** For “CCCTTCGCCATTGCAGCCATGCCACCCCTCCTTCTC (protein concentration 10 nM)”, which TF binding intensity is on record?
**A.** 149

**Q.** “AACGTCTACATTTGCTATTGTAAAACTTTTCAAGGC (protein concentration 10 nM)” was tested. Which TF binding intensity did it give?
**A.** 125

**Q.** “TACTGGGGAGTGAAAAGGACACATCTATCCTTATAT (protein concentration 10 nM)” was tested. Which TF binding intensity did it give?
**A.** 103

**Q.** How did the TF binding intensity turn out when “CTATAGTATGTCAAAACCACAAAGACAATGTGCAGC (protein concentration 1 nM)” was run?
**A.** 466

**Q.** “CTGCTGGGTGGAGTGTGGACAAGCGGCCTTTGCATC (protein concentration 10 nM)” was tested. Which TF binding intensity did it give?
**A.** 150

**Q.** For “TGGGACCTCCAGCATATGACAGTGGACTAAGGACTG (protein concentration 10 nM)”, which TF binding intensity is on record?
**A.** 113

**Q.** For “CTTTCTAAAGAGAAAAGCTCCTTTGTACCACGTGTC (protein concentration 10 nM)”, which TF binding intensity is on record?
**A.** 103

**Q.** Which TF binding intensity does the source give for “CCTGTTTGAAAGAGAAAGAGGGCAGAGTGTGACATG (protein concentration 10 nM)” here?
**A.** 160

**Q.** How did the TF binding intensity turn out when “TATTTCACGCAAATAAGCAGTGACTGAGGACACAGT (protein concentration 10 nM)” was run?
**A.** 117

**Q.** “AAATTTATCTGAGTCCAAAATCTCTCCCTTCAACCT (protein concentration 10 nM)” was tested. Which TF binding intensity did it give?
**A.** 119

**Q.** Which TF binding intensity does the source give for “GCCTTGCCTTGGTCATGTTTGACTCTGCCTTCAACT (protein concentration 10 nM)” here?
**A.** 146

**Q.** For “AAAAAAATAGCTTTAACCACAAAAACTCCTTGAAAA (protein concentration 1 nM)”, which TF binding intensity is on record?
**A.** 514

**Q.** “TTTTTAAATTCGGTTTTGTGTTTTATCTTCAATTTC (protein concentration 10 nM)” was tested. Which TF binding intensity did it give?
**A.** 105

**Q.** “GCTGGGGTTTGCTGCCTGGAGGCAGCCTGTCCAGGA (protein concentration 10 nM)” was tested. Which TF binding intensity did it give?
**A.** 109

**Q.** Which TF binding intensity does the source give for “AATAAAGGTGAGGCAGTCCAGAGTATTTCAAAACGG (protein concentration 10 nM)” here?
**A.** 116

**Q.** With “CAAGATCTCTAACCACACTCGTCTGTGGCACTTCTT (protein concentration 10 nM)” as the sequence, how does the TF binding intensity read?
**A.** 118

**Q.** How did the TF binding intensity turn out when “ACTCATTAGCAGTGAGCCACAAAGACTCTCTGGAAG (protein concentration 1 nM)” was run?
**A.** 359

**Q.** How did the TF binding intensity turn out when “AAGCCTGGAGTTGGGGTGGTGGGGTGAGAATCAGCC (protein concentration 10 nM)” was run?
**A.** 170

**Q.** How did the TF binding intensity turn out when “GTTAAGTACCTGAATGAGCACTGGACCAGAGCCGGG (protein concentration 10 nM)” was run?
**A.** 106

**Q.** Which TF binding intensity does the source give for “AGGCATAACAGAAAAACCTCAACTTAAATAGTGCTG (protein concentration 1 nM)” here?
**A.** 626

**Q.** Which TF binding intensity does the source give for “GTTGTTATGCAAGGTTGTGGTTTTTGCAGTCTTTTG (protein concentration 1 nM)” here?
**A.** 498

**Q.** Which TF binding intensity does the source give for “CAGTGCAGCTGTTTGCCATGTGGGCCCACACCACTG (protein concentration 10 nM)” here?
**A.** 126

**Q.** Which TF binding intensity does the source give for “GTGAATTCAAAACAACCCACAGTTTTAATTCTCTGT (protein concentration 1 nM)” here?
**A.** 452

**Q.** With “CTCAGTGCCTGCCTCAGATGTTTAAGTCTGAACATT (protein concentration 10 nM)” as the sequence, how does the TF binding intensity read?
**A.** 110

**Q.** Which TF binding intensity does the source give for “CCTGAGGCCTGCCCCAGTCACCTGTATTTACCCTGC (protein concentration 10 nM)” here?
**A.** 122

**Q.** Which TF binding intensity does the source give for “TTTCTGTTTTGTTTTATTTTGTTTGTTTTTATTCTG (protein concentration 10 nM)” here?
**A.** 128

**Q.** Which TF binding intensity does the source give for “CCTGTTCTGTGTTTGGAGCCAGCAGAGCAGGGAGGA (protein concentration 10 nM)” here?
**A.** 153

**Q.** How did the TF binding intensity turn out when “GATGCTCTGATACGCGCTGAAAAGAAGTCAGGCTTC (protein concentration 10 nM)” was run?
**A.** 134

**Q.** For “GCCCTGAGACTTGCCTTGCAATGCCATGTTTGTGTA (protein concentration 10 nM)”, which TF binding intensity is on record?
**A.** 125

**Q.** For “ACAGGCCCTCCAGGTGTTGAAACCATGCTGGGCTGA (protein concentration 10 nM)”, which TF binding intensity is on record?
**A.** 102

**Q.** Which TF binding intensity does the source give for “CTGGGGTGGCGCCAGCCTTATTATGACTAACCATGA (protein concentration 10 nM)” here?
**A.** 105

**Q.** With “TTATAGGTGAGAGCTACCATGCCTGGTCCTATTTAA (protein concentration 10 nM)” as the sequence, how does the TF binding intensity read?
**A.** 97.6

**Q.** How did the TF binding intensity turn out when “TCTGAATGCTAAGCTCATCGAAGACGCCCAGCACTT (protein concentration 10 nM)” was run?
**A.** 123

**Q.** For “ACTTAGGTCTCTGTTACCACCATGAAACAATTTAGT (protein concentration 1 nM)”, which TF binding intensity is on record?
**A.** 545

**Q.** Which TF binding intensity does the source give for “CTGAGAGCCAGGCCCGTTCCCTCTGAACCTCAGTTC (protein concentration 10 nM)” here?
**A.** 103

**Q.** Which TF binding intensity does the source give for “CTGGGCCATTAACCTCAGCAGAAAAATGCTTTTTGC (protein concentration 10 nM)” here?
**A.** 97.6

**Q.** “ATAAAGTACATTAATTCATTCATCCAGCAAGAGTGT (protein concentration 10 nM)” was tested. Which TF binding intensity did it give?
**A.** 122

**Q.** How did the TF binding intensity turn out when “TAGAAACCGTGTTTTAAATTTAACACTGGTAAGATG (protein concentration 10 nM)” was run?
**A.** 113

**Q.** For “ACTGATCATCTGAAATGTGGCTAGTGTGAAAATGAA (protein concentration 1 nM)”, which TF binding intensity is on record?
**A.** 532
